Assay outcomes (PubChem)
This excerpt belongs to a sample that is enriched for hits.
Methyltransferases = Primary Screen for Target Class Profiling of Small Molecule Inhibitors of Methyltransferases; 25,000 tested, 3.9% active; calls only at 40 µM; purified enzyme, MTase-Glo SAH luminescence; hits give low values; call rule not given here
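Each enzyme was reacted with SAM and its substrate, with compounds tested once at 40 uM; SAH formed was read by MTase-Glo luminescence.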
An asterisk follows results filed as active; i = inactive; + = active, no number; ! = not active in a repeat. % is scaled to controls: 0 for no effect and ±100 for the full control effect.

SMILES	Methyltransferases
CC1CCC(NC(=O)C2(C)Cn3c(cc4sccc43)C(=O)N2CCc2ccc(Cl)cc2)CC1 (centres undefined)	i
Oc1ccc(Nc2nc(-c3ccc(Cl)cc3)cs2)cc1	i
CN1CCN(C(=O)c2ccc3cc(CCNc4ncnc5ccc(C#N)cc45)ccc3c2)CC1	+
COc1ccc(CN2C(=O)CSc3c(c4ccccc4n3C)C2C(=O)NCc2ccccc2)cc1 (centres undefined)	i
CCOC(=O)c1cc2n(n1)CC(C)(C(=O)NCc1ccccc1OC)N(c1ccccc1CC)C2=O (centres undefined)	i
CCOC(=O)c1cccc(Nc2cc(C)nc3ccc(C)cc23)c1	+
CC1(C(=O)NC2CCCCC2)Cn2c(cc3occc32)C(=O)N1Cc1ccc(Cl)cc1 (centres undefined)	i
CCC1c2ccc(C)n2CCN1C(=O)NCc1ccc(C)cc1 (centres undefined)	i
CC(=O)Nc1c2n(c3ccc(F)cc13)CC(C)(C(=O)NC1CCCC1)N(Cc1ccccc1C)C2=O (centres undefined)	i
COc1ccc(CC(=O)N2CCCC2C(=O)N2CCC(c3nc4ccncc4[nH]3)C2)cc1 (centres undefined)	i
COc1ccccc1CNC(=O)C1(C)Cn2nc(-c3ccccc3)cc2C(=O)N1CCC(C)C (centres undefined)	i
COc1cccc(-c2nnc3n(CCc4ccccc4)c(=O)c4ccccc4n23)c1OC	i
Clc1ccc(-c2nnn3c2nc(NCc2ccccc2)c2ccccc23)cc1	i
COc1ccc(CCNc2ncnc3c2CN(C2CCC2)C(=O)N(C)C3)cc1	i
CCN1C(=O)c2ccccc2C1Nc1ccc(OCCN2CCCCC2)cc1 (centres undefined)	+
Cn1nc(-c2cccc(F)c2)c(N2CCCC2)c1NC(=O)NCc1ccccc1	i
CCN(CC)CCCNC(=O)CCc1nnc2n(Cc3ccc(F)cc3)c(=O)c3ccccc3n12	+
CC1=NOC(C(=O)N2CCCn3nc(C(=O)NCCN(C)C)cc3C2)C1 (centres undefined)	i
O=C(Nc1ccc(OC(F)(F)F)cc1)c1sccc1NCc1ccnc2ccccc12	i
COc1ccc2nc(C[C@@H]3C[C@@H](C(C)C)[C@H](CNC(=O)NC4CCCCC4)C=C3C)[nH]c2c1	i
Cc1ccc(O)c(N=Nc2ccccc2)n1	+
O=C(OC[C@H]1O[C@H](O[C@H]2CO[C@H](CO)[C@@H](O)[C@@H]2O)[C@H](O)[C@@H](O)[C@H]1O)c1ccccc1	i
COc1cc(O)cc(/C=C/c2cccc(O)c2)c1	i
CCOc1ccc(NC(=O)N2Cc3c(sc4c3CCCC4)-n3cccc3C2c2ccc(F)cc2)cc1 (centres undefined)	i
COC(=O)c1cc(COc2cc3oc(=O)cc(-c4ccccc4)c3cc2Cl)c(C)o1	i
SMILES	Methyltransferases
CC1(C(=O)NC2CCCCCC2)Cn2c(nc3ccccc32)C(=O)N1CCCc1ccccc1 (centres undefined)	i
N#Cc1cccnc1-c1cccc(C(=O)NCCNC(=O)c2ccccc2)c1	i
CCC1c2ccc(C)n2CCN1C(=O)Nc1ccc(C)c(C)c1 (centres undefined)	i
CC(CCc1ccccc1)NCC(O)c1ccc(O)c(C(N)=O)c1 (centres undefined)	i
CC(=O)Nc1c2n(c3ccc(F)cc13)CC(C)(C(=O)NC1CCCC1)N(c1ccc(F)cc1)C2=O (centres undefined)	i
CCc1cc2c(cc3n2CC(C)(C(=O)NC2CCCCC2)N(Cc2ccccc2OC)C3=O)s1 (centres undefined)	i
Cn1c(=O)n(C)c2cc(S(=O)(=O)N(Cc3ccccc3)C(=O)c3cccnc3)ccc21	i
CC(C)=CCC(O)/C(C)=C/CO[C@@H]1O[C@H](CO)[C@@H](O)[C@H](O)[C@H]1O (some centres undefined)	+
Cc1ccc(CNS(=O)(=O)c2cc3[nH]c(=O)[nH]c3cc2C)cc1	i
Cc1ccccc1NC(=O)CSc1nnc2n(CC(C)C)c(=O)c3ccc(C(=O)NCC(C)C)cc3n12	i
Cc1ccc(NC(=O)Cn2nc3n(CCCOC(C)C)c(=O)c4ccccc4n3c2=O)cc1C	i
C=C1CC2OC(=O)C(COC)C2C(OC(=O)/C(C)=C\C)CC2(C)OC1=CC2=O (centres undefined)	i
CC1(C)C2CCC1(C)C(OC(=O)C(O)(CC(=O)O)CC(=O)O)C2 (centres undefined)	+
COc1cccc(NC(=O)C2(C)CCc3cnc(NCc4ccccc4)nc32)c1 (centres undefined)	i
C=C1C(=O)OC2C1CCC1(C)C(O)CCC(=C)C21 (centres undefined)	+
Cc1ccc(C)c(NS(=O)(=O)c2cc3[nH]c(=O)[nH]c3cc2C)c1	i
Cc1cc(NC2CCCCC2)nc(-n2nc(C)cc2C)n1	i
COc1ccc(CCc2nc3c(C)c(-c4c(C)noc4C)c(C)cc3n2CCN2CCOCC2)cc1	+!
Cn1c(=O)c(-c2c(Cl)cccc2Cl)cc2cnc(Nc3cccc(C(=O)O)c3)nc21	i
Cc1ccc(CNc2nc3c(-c4cccc(F)c4)nnn3c3ccccc23)cc1	i
CC1=C[C@H](O)[C@H]2C(C)(C)CCC[C@]2(C)[C@@]1(O)CO	i
CC1(C(=O)NC2CCCCCCC2)Cn2c(cc3occc32)C(=O)N1CC1CCCO1 (centres undefined)	i
CCN1CCC(n2cc(CNc3cc(Cl)c4ncc(C#N)c(Nc5ccc(F)c(Cl)c5)c4c3)nn2)CC1	+
OCCN1CCN(c2ccc(-c3nc(-c4cccc(C(F)(F)F)c4)no3)cn2)CC1	i
C[C@@H]1CN(c2c(F)c(F)c3c(=O)c(C(=O)O)cn(C4CC4)c3c2F)C[C@H](C)N1	i
SMILES	Methyltransferases
CCCn1c(=O)c2ccc(Cl)cc2n2c(=O)n(CC(=O)Nc3ccc4c(c3)OCCO4)nc12	i
Fc1cccc(Nc2ncc(-c3cncnc3)c3c2OCC3)c1	i
Cc1cc2c(cc3n2CC(C(=O)NC2CCCCC2)(c2ccccc2)N(Cc2ccccc2)C3=O)o1 (centres undefined)	i
Cc1c(C)c(NCC(=O)N(C)C2CCN(Cc3ccc(C(N)=O)cc3)CC2)c(C)c(C)c1N	i
Nc1[nH]nc2nnc(-c3c(-c4ccccc4)nn4ccccc34)cc12	+
CC1CCC(NC(=O)CCn2ccc3cc(S(=O)(=O)N4CCCCC4)ccc32)CC1 (centres undefined)	i
